# Laboratory results from the supplement of paper PMC8728848.
# This is one part of a sample in which the strongest signals are shown more often than they occur.
# B1: Blon2355mut (Bifidobacterium longum) (protein)
# chain: MVQEPTLEWHVIPEPTNVEPLVGTCSLPLSGTVVEQRGADDAEAVFARQLVDDIKRVCGGRWQVASGEVQREVTLRTSPSLDDWSYVLEVSPDGVVITGSGFEGVRDGVQTLRQIIRQIGLTIPCMVIRDRPAFSTRGYYLDVTRGRVPSMAWLKSWVDRLCFYKYNQFQLYIEHTFQFNGLSEVWRGADPLTSSDILELDSYCAARGIELVPSVSTFGHHYTALRTRQLRDLGEFPEDADRPFSLIERMTHHTLNITDERSYEFSTSLIDELMPLFRSRKFNICANETFDLGKGRSKQESAKRGVGAMYADFVERLCRHVDDRGHDVMVWADVALEHPEIIDTLPKNITWLNWQYEPNVDDGTTAALADAGATQMVCPAVWCWNALIPRIDDAWNNITRMARHGRAHDVSGMLVTDWGDFGHVNDPRMSVPGMIFGAQQSWNPDAELSEVDMLSRISTIEYGDHTGSVVGALRGASAKGGFSWSDLVTYLELDDGRGGCNTEIVRVMGCLEAYRNDLPQSGQARLADARVSMLRTLRDSILAGRELNGKLDDAAKDITQLLRVAGDPSSAAVWSLAIDGQRLLNRVGLALLAAHGVVRQDEAGIDAAKLADELECWTEQYSRLWHEVSRQSELARIQHVVWRAADVLRSI
# Legend:
# Assay in all cases: glycan array binding signal (z-score within array); higher = stronger binding
# Details in all cases: glycan notation: IUPAC condensed, linker removed
# [1] = target: Fuc(a1-2)Gal(b1-3)GalNAc(b1-3)Gal
# Procedure, shortened: (§1)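 Arrays were curated from the Consortium for Functional Glycomics database, 3228 in total, and kept only where the protein sequence was available. Binding is expressed as a within-array Z-score. This score was averaged across arrays of the same protein sequence at different concentrations or buffers and across linkers, and negative values can be read as non-binding.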
# [2] = target: Fuc(a1-2)Gal(b1-3)GlcNAc(b1-2)Man(a1-3)[Fuc(a1-2)Gal(b1-3)GlcNAc(b1-2)Man(a1-6)]Man(b1-4)GlcNAc(b1-4)GlcNAc
# Procedure, shortened: as §1
# [3] = target: Fuc(a1-2)Gal(b1-4)GlcNAc(b1-3)[Fuc(a1-2)Gal(b1-4)GlcNAc(b1-6)]GalNAc
# Procedure, shortened: as §1
# [4] = target: Fuc(a1-2)Gal3S(b1-4)GlcNAc
# Procedure, shortened: as §1
# [5] = target: Fuc(a1-2)[Gal(a1-3)]Gal(b1-4)Glc
# Procedure, shortened: as §1
# [6] = target: Fuc(a1-2)[Gal(a1-3)]Gal(b1-4)GlcNAc(b1-2)Man(a1-3)[Fuc(a1-2)[Gal(a1-3)]Gal(b1-4)GlcNAc(b1-2)Man(a1-6)]Man(b1-4)GlcNAc(b1-4)GlcNAc
# Procedure, shortened: as §1
# [7] = target: Fuc(a1-3)[Gal(b1-4)]GlcNAc(b1-4)Gal(b1-4)[Fuc(a1-3)]GlcNAc(b1-4)Gal(b1-4)[Fuc(a1-3)]GlcNAc
# Procedure, shortened: as §1
# [8] = target: Fuc(a1-3)[Gal3S(b1-4)]GlcNAc6S
# Procedure, shortened: as §1
# [9] = target: Fuc(a1-3)[GalNAc(b1-4)]GlcNAc
# Procedure, shortened: as §1
# [10] = target: Gal(a1-3)Fuc(a1-2)Gal(b1-4)GlcNAc(b1-3)[Gal(a1-3)Fuc(a1-2)Gal(b1-4)GlcNAc(b1-6)]GalNAc
# Procedure, shortened: as §1
# [11] = target: Gal(a1-3)[Gal(a1-4)]Gal(b1-4)GlcNAc
# Procedure, shortened: as §1
# [12] = target: Gal(b1-3)GalNAc(a1-3)[Fuc(a1-2)]Gal(b1-4)Glc
# Procedure, shortened: as §1
# [13] = target: Gal(b1-3)[Fuc(a1-4)]GlcNAc(b1-3)Gal(b1-3)[Fuc(a1-4)]GlcNAc
# Procedure, shortened: as §1
# [14] = target: Gal(b1-4)GalNAc(b1-3)[Fuc(a1-2)]Gal(b1-4)GlcNAc
# Procedure, shortened: as §1
# [15] = target: Gal(b1-4)GlcNAc(b1-2)Man(a1-3)[Gal(b1-4)GlcNAc(b1-2)Man(a1-6)]Man(b1-4)GlcNAc(b1-4)GlcNAc
# Procedure, shortened: as §1
# [16] = target: Gal(b1-4)GlcNAc(b1-2)Man(a1-3)[Gal(b1-4)GlcNAc(b1-2)Man(a1-6)][GlcNAc(b1-4)]Man(b1-4)GlcNAc(b1-4)[Fuc(a1-6)]GlcNAc
# Procedure, shortened: as §1
# [17] = target: Gal(b1-4)GlcNAc(b1-2)[Gal(b1-4)GlcNAc(b1-6)]Man(a1-6)[GlcNAc(b1-4)][Gal(b1-4)GlcNAc(b1-2)[Gal(b1-4)GlcNAc(b1-4)]Man(a1-3)]Man(b1-4)GlcNAc(b1-4)[Fuc(a1-6)]GlcNAc
# Procedure, shortened: as §1
# [18] = target: Gal(b1-4)GlcNAc(b1-3)Gal(b1-3)GlcNAc
# Procedure, shortened: as §1
# [19] = target: Gal(b1-4)GlcNAc(b1-3)Gal(b1-4)Glc
# Procedure, shortened: as §1
# [20] = target: Gal3S(b1-4)Glc
# Procedure, shortened: as §1
# [21] = target: Gal3S(b1-4)[Fuc(a1-3)]Glc6S
# Procedure, shortened: as §1
# [22] = target: Gal4S6S(b1-4)GlcNAc
# Procedure, shortened: as §1
# [23] = target: Gal6S(b1-4)Glc6S
# Procedure, shortened: as §1
# [24] = target: GalNAc(b1-3)GlcNAc
# Procedure, shortened: as §1
# [25] = target: GalNAc(b1-4)GlcNAc
# Procedure, shortened: as §1
# [26] = target: GalNAc(b1-4)GlcNAc(b1-3)GalNAc(b1-4)GlcNAc
# Procedure, shortened: as §1
# [27] = target: GalNAc6S(b1-4)GlcNAc
# Procedure, shortened: as §1
# [28] = target: Glc(a1-4)Glc(a1-4)Glc(a1-4)Glc
# Procedure, shortened: as §1
# [29] = target: GlcNAc(a1-4)Gal(b1-4)GlcNAc
# Procedure, shortened: as §1
# [30] = target: GlcNAc(a1-4)Gal(b1-4)GlcNAc(b1-3)Gal(b1-4)GlcNAc
# Procedure, shortened: as §1
binder,measurement,setting,value
B1,glycan array binding signal (z-score),[1],4.04
same,glycan array binding signal (z-score),[2],2.69
same,glycan array binding signal (z-score),[3],-0.88
same,glycan array binding signal (z-score),[4],-0.915
same,glycan array binding signal (z-score),[5],-0.428
same,glycan array binding signal (z-score),[6],-0.395
same,glycan array binding signal (z-score),[7],-0.166
same,glycan array binding signal (z-score),[8],0.088
same,glycan array binding signal (z-score),[9],3.72
same,glycan array binding signal (z-score),[10],-1.04
same,glycan array binding signal (z-score),[11],3.31
same,glycan array binding signal (z-score),[12],-1.53
same,glycan array binding signal (z-score),[13],-1.02
same,glycan array binding signal (z-score),[14],0.202
same,glycan array binding signal (z-score),[15],-0.374
same,glycan array binding signal (z-score),[16],-0.951
same,glycan array binding signal (z-score),[17],-0.768
same,glycan array binding signal (z-score),[18],-1.26
same,glycan array binding signal (z-score),[19],1.06
same,glycan array binding signal (z-score),[20],2.74
same,glycan array binding signal (z-score),[21],3.52
same,glycan array binding signal (z-score),[22],0.175
same,glycan array binding signal (z-score),[23],1.48
same,glycan array binding signal (z-score),[24],0.179
same,glycan array binding signal (z-score),[25],3.04
same,glycan array binding signal (z-score),[26],0.796
same,glycan array binding signal (z-score),[27],-0.569
same,glycan array binding signal (z-score),[28],2.06
same,glycan array binding signal (z-score),[29],-0.637
same,glycan array binding signal (z-score),[30],-0.378
